PubChem BioAssay (Tox21)
Records with an inconclusive call do not appear. Active and inactive are the calls of the source. Unless noted, calls come from the whole dose curve; as a rule, active = well fitted curve in the direction sought with a large enough effect in the repeat runs; inconclusive = weak or mixed curves; inactive = no such curve, though single readings can be large; an effect the other way counts as inactive or inconclusive.

Assays:
[1] = A CellTox Green Cytotoxicity Assay to monitor cytotoxicity in HepG2 cells - 0 hour (AID 1224882); note: nearly all actives have a fitted effect of over 35% in size
How it was run: (§1)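 HepG2 cells were seeded together with the CellTox Green dye at 600 cells/well, left 5 h at 37 C/5% CO2, then given compounds in DMSO. Fluorescence from dye bound to dead-cell DNA was read repeatedly over 40 h of treatment at 37 C.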

[2] = A CellTox Green Cytotoxicity Assay to monitor cytotoxicity in HEK293 cells - 8 hour (AID 1224884); note: nearly all actives have a fitted effect of over 35% in size
How it was run: (§2)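 HEK293 cells premixed with CellTox Green dye were seeded at 600 cells/well and left 5 h at 37 C/5% CO2 before pin transfer of 23 nL compound in DMSO. Fluorescence from dye bound to dead-cell DNA was read during 40 h treatment.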

[3] = qHTS RealTime-Glo MT Cell Viability Assay in HepG2 cells - 16 hour (AID 1224885); note: nearly all actives have a fitted effect of over 50% in size
How it was run: (§3)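 Cell number in HepG2 cultures estimated from NanoLuc luminescence generated by metabolic reduction of a prosubstrate by living cells. The homogeneous, nonlytic format allowed repeated reads at 0, 8, 16, 24, 32 and 40 h of compound exposure.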

[4] = qHTS RealTime-Glo MT Cell Viability Assay in HEK293 cells - 24 hour (AID 1224886); note: top concentration of the series differs between compounds; nearly all actives have a fitted effect of over 50% in size
How it was run: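 Homogeneous bioluminescent viability format in HEK293 cells (600 cells/well). Following 5 h at 37 C/5% CO2, 23 nL compound was pintooled; the signal was measured repeatedly during 40 h incubation.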

[5] = qHTS RealTime-Glo MT Cell Viability Assay in HEK293 cells - 8 hour (AID 1224887); note: top concentration of the series differs between compounds; nearly all actives have a fitted effect of over 50% in size
How it was run: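 HEK293 cells mixed with RealTime-Glo reagents (NanoLuc plus cell-permeant prosubstrate) at 600 cells/well, preincubated 5 h at 37 C/5% CO2, then given 23 nL compound in DMSO. Nonlytic luminescence from viable cells was read at 0, 8, 16, 24, 32 and 40 h.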

[6] = qHTS RealTime-Glo MT Cell Viability Assay in HepG2 cells - 0 hour (AID 1224889); note: nearly all actives have a fitted effect of over 50% in size; note: potency is the fitted concentration of half-maximal effect
How it was run: as §3

[7] = qHTS assay to identify small molecule antagonists of the estrogen receptor alpha (ER-alpha) signaling pathway using the BG1 cell line in the presence of 0.1 nM 17-beta-estradiol - cell viability counter screen (AID 1259241); note: nearly all actives have a fitted effect of over 40% in size
How it was run: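 The cell line endogenously expresses full-length ER-alpha and carries four EREs driving luciferase. Cells are cultured 5 days hormone-free, treated 22 hr with compounds and 0.1 nM estradiol, then viability is read by fluorescence.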

[8] = qHTS assay to identify small molecule antagonists of the androgen receptor (AR) signaling pathway using the MDA cell line in the presence of 0.5 nM R1881 - cell viability counter screen (AID 1259242); note: nearly all actives have a fitted effect of over 45% in size
How it was run: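 MDA-kb2 cells (human breast carcinoma, stably carrying MMTV-luciferase reporter) were exposed to compounds with 0.5 nM R1881 (final) for 16 hr at 37C, 0% CO2; viability then read as live-cell protease fluorescence (CellTiter-Fluor, 30 min) in the same wells.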

[9] = target: Estrogen receptor (Homo sapiens) (UniProt P03372); assay: qHTS assay to identify small molecule antagonists of the estrogen receptor alpha (ER-alpha) signaling pathway using the BG1 cell line in the presence of 0.1 nM 17-beta-estradiol (AID 1259244); note: nearly all actives have a fitted effect of over 50% in size
Sequence of Estrogen receptor (Homo sapiens) (P03372 whole entry, looked up): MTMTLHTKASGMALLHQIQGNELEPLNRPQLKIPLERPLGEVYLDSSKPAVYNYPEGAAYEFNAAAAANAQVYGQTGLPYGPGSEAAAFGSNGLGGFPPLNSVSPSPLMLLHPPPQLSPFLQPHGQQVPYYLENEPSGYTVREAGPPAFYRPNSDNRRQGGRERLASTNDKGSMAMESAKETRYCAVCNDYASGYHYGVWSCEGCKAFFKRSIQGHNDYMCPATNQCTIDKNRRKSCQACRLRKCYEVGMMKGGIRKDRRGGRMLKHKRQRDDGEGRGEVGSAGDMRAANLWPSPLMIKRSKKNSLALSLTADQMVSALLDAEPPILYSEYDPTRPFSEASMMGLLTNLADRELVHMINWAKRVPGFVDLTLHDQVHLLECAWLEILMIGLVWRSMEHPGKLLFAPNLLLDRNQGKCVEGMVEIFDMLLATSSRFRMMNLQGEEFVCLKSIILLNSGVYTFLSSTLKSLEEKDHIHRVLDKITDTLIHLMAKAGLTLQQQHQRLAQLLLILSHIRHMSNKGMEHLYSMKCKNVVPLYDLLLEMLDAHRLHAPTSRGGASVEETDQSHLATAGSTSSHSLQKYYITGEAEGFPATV
How it was run: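 VM7Luc4E2 cells (endogenous full-length ER-alpha, stable 4xERE-luciferase) were grown 5 days in phenol red-free medium with charcoal-stripped FBS, then exposed 22 h at 37C to compounds plus 0.1 nM (final) 17beta-estradiol; ONE-Glo luminescence read-out.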

[10] = qHTS assay to identify small molecule HDAC inhibitors (AID 1259364); note: top concentration of the series differs between compounds; nearly all actives have a fitted effect of over 45% in size
How it was run: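 Wild-type HCT-116 cells were plated overnight, exposed to compounds for 2 h at 37 °C, then given HDAC-Glo class I/II luminogenic reagent for 30 min at room temperature before luminescence was read.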

[11] = qHTS assay to identify small molecule agonists of the sonic hedgehog signaling (Shh) pathway (AID 1259368; calls by dose curve; note: series mostly up to about 92 µM; nearly all actives have a fitted effect of over 15% in size)
How it was run: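 NIH/3T3-derived 3T3Gli1-Luc cells carrying a stably integrated Gli1 response element–firefly luciferase reporter were plated, left 4 hr at 37 C, then given compounds in DMSO for 24 hr. Luminescence was read 30 min after adding luciferase reagent.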

[12] = A CellTox Green Cytotoxicity Assay to monitor cytotoxicity in HEK293 cells - 16 hour (AID 1224888); note: nearly all actives have a fitted effect of over 35% in size
How it was run: as §2

[13] = A CellTox Green Cytotoxicity Assay to monitor cytotoxicity in HepG2 cells - 8 hour (AID 1224890); note: nearly all actives have a fitted effect of over 45% in size
How it was run: as §1

[14] = target: Androgen receptor (Homo sapiens) (UniProt P10275); assay: qHTS assay to identify small molecule antagonists of the androgen receptor (AR) signaling pathway using the MDA cell line in the presence of 0.5 nM R1881 (AID 1259243); note: nearly all actives have a fitted effect of over 50% in size
Sequence of Androgen receptor (Homo sapiens) (P10275 whole entry, looked up): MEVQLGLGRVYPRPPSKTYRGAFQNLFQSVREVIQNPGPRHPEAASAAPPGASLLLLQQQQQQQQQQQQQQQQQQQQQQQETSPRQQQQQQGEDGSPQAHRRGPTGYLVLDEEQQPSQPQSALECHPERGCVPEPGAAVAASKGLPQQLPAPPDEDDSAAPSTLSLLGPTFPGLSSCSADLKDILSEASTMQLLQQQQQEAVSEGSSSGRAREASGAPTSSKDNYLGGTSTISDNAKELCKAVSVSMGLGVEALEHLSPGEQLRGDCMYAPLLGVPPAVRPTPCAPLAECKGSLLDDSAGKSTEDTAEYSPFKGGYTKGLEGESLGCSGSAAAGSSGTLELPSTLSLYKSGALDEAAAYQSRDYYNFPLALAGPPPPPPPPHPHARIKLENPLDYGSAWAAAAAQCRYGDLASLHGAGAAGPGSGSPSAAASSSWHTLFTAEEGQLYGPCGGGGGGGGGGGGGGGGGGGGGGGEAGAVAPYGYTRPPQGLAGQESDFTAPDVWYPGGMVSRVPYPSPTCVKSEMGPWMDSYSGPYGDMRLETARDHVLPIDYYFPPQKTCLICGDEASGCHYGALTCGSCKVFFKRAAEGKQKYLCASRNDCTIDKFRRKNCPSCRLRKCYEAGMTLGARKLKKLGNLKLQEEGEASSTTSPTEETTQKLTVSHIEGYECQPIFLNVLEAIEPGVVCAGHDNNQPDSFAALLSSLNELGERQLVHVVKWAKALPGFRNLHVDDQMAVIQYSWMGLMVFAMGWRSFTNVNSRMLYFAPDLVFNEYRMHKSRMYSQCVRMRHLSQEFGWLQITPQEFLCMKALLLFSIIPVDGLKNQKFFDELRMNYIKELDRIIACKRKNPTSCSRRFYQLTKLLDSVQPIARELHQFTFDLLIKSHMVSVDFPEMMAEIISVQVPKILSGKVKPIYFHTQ
How it was run: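 MDA-kb2 human breast carcinoma cells carrying an MMTV-luciferase reporter (AR- and GR-responsive) were plated, rested 5 hr at 37C, dosed with compounds, then stimulated with 0.5 nM R1881 (final) for 16 hr; luminescence was read after ONE-Glo.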

[15] = qHTS assay to identify small molecule phospholipidosis (PLD) inducers (AID 1259344; active = well fitted curve in the direction sought with a large enough effect; an effect the other way counts as inactive or inconclusive)
How it was run: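 HepG2 cells grown on collagen I take up LipidTOX Red while exposed to compound for 24 h; after fixation they are imaged at 20x and pit metrics are extracted.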

[16] = qHTS assay to identify small molecule HDAC inhibitors - cell viability counter screen (AID 1259365)
How it was run: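 Viability readout: CellTiter-Glo luminescence. Wild-type HCT-116 cells, 2hr compound treatment following overnight attachment at 37 C.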

[17] = qHTS assay to identify small molecule antagonists of the sonic hedgehog signaling (Shh) pathway - cell viability counter screen (AID 1259367); note: nearly all actives have a fitted effect of over 55% in size
How it was run: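 After a 4 hr settling period, 3T3 Gli1-Luc cells were treated with DMSO-dissolved chemicals and conditioned medium, kept 24 hr at 37C in 5% CO2, and assayed for viability by CellTiter-Fluor fluorescence following 1 hr reagent incubation.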

[18] = qHTS assay to identify small molecule antagonists of the sonic hedgehog signaling (Shh) pathway (AID 1259369; calls by dose curve; note: nearly all actives have a fitted effect of over 45% in size; note: potency is the fitted concentration of half-maximal effect)
How it was run: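 NIH/3T3-derived 3T3Gli1-Luc cells with stably integrated Gli1-Luc reporter were preincubated 4hr at 37 C, then given compounds in DMSO plus Shh conditioned medium and incubated 24hr. Firefly luciferase luminescence read after 30min reagent at room temperature.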

[19] = qHTS assay to identify small molecule agonists of the sonic hedgehog signaling (Shh) pathway - cell viability counter screen (AID 1259366); note: nearly all actives have a fitted effect of over 50% in size
How it was run: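 Viability measured fluorometrically (CellTiter-Fluor, 1hr, 37C) in 3T3 Gli1-Luc reporter cells after 23hr compound exposure within a 24hr incubation at 37C/5% CO2.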

[20] = A CellTox Green Cytotoxicity Assay to monitor cytotoxicity in HepG2 cells - 32 hour (AID 1224883); note: nearly all actives have a fitted effect of over 50% in size
How it was run: as §1
% is set by controls: 0 for no effect and ±100 for the full control effect.

CCNc1cc(O)ccc1C
inactive: Potency [1] | Potency [2] | Potency [3] | Potency [4] | Potency [5] | Potency [6] | Potency [7] | Potency [8] | Potency [9] | Potency [10] | outcome [11]

O=S(c1cc(Cl)cc(Cl)c1O)c1cc(Cl)cc(Cl)c1O
active: Potency [18] 21.1 µM
inactive: Potency [1] | Potency [2] | Potency [3] | Potency [4] | Potency [5] | Potency [12] | Potency [6] | Potency [13] | Potency [8] | Potency [14] | Potency [9] | Potency [15] | Potency [10] | Potency [16] | Potency [17] | outcome [11]

COc1ccc(C)cc1[N+](=O)[O-]
inactive: Potency [1] | Potency [2] | Potency [3] | Potency [4] | Potency [6] | Potency [13] | Potency [8] | Potency [10] | Potency [16] | Potency [19] | outcome [11] | Potency [18]

C1CCCNCCC1
inactive: Potency [1] | Potency [20] | Potency [5] | Potency [12] | Potency [6] | Potency [13] | Potency [7] | Potency [8] | Potency [10] | Potency [19] | Potency [17] | outcome [11] | Potency [18]

CC(C)(CO)[N+](=O)[O-]
inactive: Potency [1] | Potency [2] | Potency [3] | Potency [4] | Potency [5] | Potency [6] | Potency [13] | Potency [7] | Potency [8] | Potency [10] | Potency [16] | Potency [19] | Potency [17] | outcome [11] | Potency [18]

CCC(C)(C)CC
inactive: Potency [1] | Potency [2] | Potency [3] | Potency [5] | Potency [6] | Potency [7] | Potency [8] | Potency [10] | Potency [19] | outcome [11] | Potency [18]

CCCCC(=O)OCC(=O)[C@H]1[C@H](C)C[C@H]2[C@@H]3C[C@H](F)C4=CC(=O)C=C[C@]4(C)[C@@]3(F)[C@@H](O)C[C@@]21C
inactive: Potency [1] | Potency [2] | Potency [3] | Potency [4] | Potency [5] | Potency [12] | Potency [13] | Potency [7] | Potency [8] | Potency [9] | PLD induction [15] -1.62% [at 7.66 µM] | Potency [10] | Potency [19] | Potency [17] | outcome [11] | Potency [18]
active: Potency [6] 0.952 µM
